# Many of the other results were omitted from the sample, so hits are more common in it than they were.
# AMA1-RON2 inh – qHTS for Inhibitors of AMA1-RON; Towards Development of Antimalarial Drug Lead: Primary Screen; Potency, µM (doses to about 58.2 µM), without a hit: at the highest dose activity change, negative = inhibition, usual class: inhibitors; Plasmodium falciparum AMA1 (3D7) - RON2 peptide interaction; 0.2% of 360,000 active; AlphaScreen AMA1-biotinylated RON2 peptide binding; AID 720542, 2013; active means well fitted inhibition curve with a large enough effect; inconclusive means small, poorly fitted or top-dose-only effect; inactive means no such curve, though single readings can be large or run the other way;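 further: potency means the concentration at half of the fitted maximal effect; 0% = vehicle wells and -100% = peptide control; nearly all actives have a fitted effect of over 45% in size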
#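 AMA1 (3D7) with his tag at 25 nM final met compounds first, then biotinylated RON2 peptide at 25 nM; detection used donor plus acceptor beads, 10 µg/mL apiece, read by AlphaScreen after 30 min at room temperature.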
# Shiga inhibitor – A qHTS for Small Molecule Inhibitors of Shiga Toxin. Vero cells, Shiga toxin protein synthesis inhibition reporter. inhibition, % at 38.7 µM. 9.2% of 290,000 active; in the data active means inhibition mostly above about 28%, no sharp cut-off; inactive means mostly below about 43%; further: 0% is about no effect
# MARV entry inh – qHTS for inhibitors of binding or entry into cells for Marburg Virus. AID 540276, 2011. Marburg virus pseudotyped entry inhibition, cell reporter. Potency, µM (doses to about 37.8 µM), inactives show top-dose activity change, negative = inhibition, actives largely listed as inhibitors. 1.8% of 300,000 active; calls by dose curve; tested in HEK293 cells; further: potency means the concentration at half of the fitted maximal effect; on the % scale 0 is the no-effect control and ±100 the full control effect
# Lassa entry inh – qHTS for Inhibitors of binding or entry into cells for Lassa Virus; Lassa virus pseudotype entry inhibition, cell reporter; Potency, µM (titrated, usually from 37.9 µM), inactives show at the top dose activity change, negative = inhibition, actives largely listed as inhibitors; 1.2% of 300,000 active; calls by dose curve; tested in HEK293 cells; further: potency means the concentration at half of the fitted maximal effect; on the % scale 0 is the no-effect control and ±100 the full control effect; nearly all actives have a fitted effect of over 50% in size
# CHX counter – Cycloheximide Counterscreen for Small Molecule Inhibitors of Shiga Toxin | cell reporter, cycloheximide protein synthesis inhibition counterscreen | max response, % | 12% of 300,000 active | AID 2314, 2010; in the data active means max response mostly above about 13%, no sharp cut-off; inactive means mostly below about 14%; further: read at 38.3 µM for the half of the compounds with a filed dose; 0% is about no effect
# Starred values were filed as active, the others as inactive; ? = inconclusive; / = no result given; [ ] = remark or other dose.
SMILES,AMA1-RON2 inh,Shiga inhibitor,MARV entry inh,Lassa entry inh,CHX counter
O=C(Cc1ccccc1)N/N=C/C=C/c1ccccc1[N+](=O)[O-],-9.2%,18.1,-0.3%[14.2 µM],-2.6%,16.1*
COCCn1c(C)cc(C(=O)COC(=O)c2cc3c(s2)CCC3)c1C,-15.1%,94.8*,20.8%[46.1 µM],11.5%,30.3*
COc1cc(C(=O)OCC(=O)c2cc(C)n(CC3CCCO3)c2C)cc(OC)c1C (stereo unspecified),-28.3%,/,/,/,/
COCC1CCN(C(=O)C2CCC(=O)N(C3CCCC3)C2)CC1 (stereo unspecified),-3.6%,49.3,/,/,14.8*
Cc1ccc(-n2cc(-c3ccccc3)c3c(=O)[nH]cnc32)cc1,8.7%,-10.2,-28.5%,14.6µM*,-3.7
Cc1sc2ncnc(N(C)C3CCCCC3)c2c1C,-22.9%,45.3*,-25.1%[46.1 µM],-6.5%,11.0
Cc1cc(C)cc(C(O)c2ncc(-c3ccccc3F)[nH]2)c1 (stereo unspecified),-3.5%,/,/,/,/
CCOCCN1CCN(c2c3c(nc4cc(-c5ccc(F)cc5)nn24)CCC3)CC1,-1.5%,-6.6,-5.1%,/,-7.1
CC(C)CCNC(=O)c1ccc2c(c1)N(Cc1ccccc1F)C(=O)c1ccccc1S2(=O)=O,/,/,-22.4%[46.1 µM],-19.7%[46.1 µM],/
CCN(C(=O)CSc1nc2ccccc2nc1Cc1cccc(OC)c1)c1cccc(C)c1,/,/,/,7.08µM*,/
N/C(=N\OC(=O)Nc1ccccc1)c1cccc(C(F)(F)F)c1,7.7%,43.1*,/,/,28.9*
Oc1ccc(-c2csc(-c3cccnc3)n2)cc1O,-22.8%,61.1*,?,?,54.3*
O=C(O)c1cc([N+](=O)[O-])ccc1NCc1ccccn1,75.3%,/,/,/,/
O=C(COC(=O)Cc1ccc(S(=O)(=O)N2CCOCC2)s1)Nc1ccc([N+](=O)[O-])cc1,-8.1%,/,/,/,/
CCCCNC(=O)C1C(c2ccc(C(F)(F)F)cc2)=Nc2ccccc2N1C(=O)c1ccc2nc(C)[nH]c2c1 (stereo unspecified),5.9%,/,/,/,/
Cc1ccnc(NC(=O)C2CC(=O)N(Cc3ccccc3)C2)c1 (stereo unspecified),-8.9%,/,?,?,/
CCOc1ccc(NC(=O)Cn2nnc3c(cnn3-c3ccc(F)cc3)c2=O)cc1,3.8%,-2.0,-0.8%,0.0%,-3.0
COc1ccc(OCC(=O)Nc2cc(-c3nc4ccccc4s3)ccc2C)cc1,/,/,/,-11.3%[46.1 µM],/
CCN1CCN(C(c2cccc(OC)c2OC)c2nnnn2Cc2ccco2)CC1 (stereo unspecified),8.4%,-6.7,0.4%[46.1 µM],3.0%,-2.5
Cc1ccc(NC(=O)Cn2c(=O)n(Cc3nc(C)no3)c(=O)c3cc4c(cc32)OCO4)c(C)c1,/,/,/,11.3%[46.1 µM],/
CCOC(=O)c1ccc(Nc2ncccc2[N+](=O)[O-])cc1,?,62.1*,?,?,34.9*
COc1cc(C)ccc1OCc1cc(C(=O)N2CCCCCCC2)no1,0.0%,92.4*,1.0%,-2.7%,51.2*
Cc1ccc(NS(=O)(=O)c2ccc(N3CCN(c4ccc(O)cc4)CC3)c([N+](=O)[O-])c2)c(C)c1,?,-1.6,2.82µM*,-63.2%,-2.3
Nc1c(C(=O)C2CC2)sc2nc3c(cc12)CCC3,23.1%,65.7*,/,/,42.7*
O=C(c1cc2cc(Cl)ccc2[nH]1)N1CCc2ccccc2C1,-5.1%,6.9,/,/,8.0
SMILES,AMA1-RON2 inh,Shiga inhibitor,MARV entry inh,Lassa entry inh,CHX counter
O=C(CCCc1ccccc1)N=C1SC2CS(=O)(=O)CC2N1c1ccccc1 (stereo unspecified),-3.0%,-6.2,/,/,-2.3
Cc1cc(S(=O)(=O)N2CCOCC2)ccc1OCC(=O)Nc1ccc(Br)cc1F,3.8%,-5.2,10.6%[46.1 µM],12.6%,-4.4
Cc1ccccc1-n1c(SCC(=O)N/N=C/C=C/c2ccccc2[N+](=O)[O-])nc2ccccc2c1=O,26.3%,-8.5,7.08µM*,?,-2.8
O=C(Nc1c(F)cc(F)cc1Br)c1cc(-c2ccc(O)cc2)on1,0.0%,22.9,/,/,30.7*
CCOC(=O)C1CCCN(Cc2ccc(OCc3ccccc3)c(OC)c2)C1 (stereo unspecified),-20.7%,/,/,/,18.1*
CCOc1ccc(NC(=O)c2cc3c(s2)-c2ccccc2OC3)cc1,/,/,3.1%[46.1 µM],/,/
NCC12CC3CC(CC(O)(C3)C1)C2,1.3%,-9.6,2.9%,0.5%,-0.7
Cc1ccsc1C(=O)OCC(=O)NCCC1=CCCCC1,13.2%,34.7,16.9%,-1.2%,21.7*
O=C(Cc1ccc([N+](=O)[O-])cc1)Nc1ccc2c(c1)OCO2,-11.8%,19.5,?,18.8%[46.1 µM],-5.0
CCN(CC)CCNC(=O)c1ccc(NC(=O)c2ccc(C(=O)c3ccccc3)cc2)cc1,-16.0%,/,?,?,/
Cn1c(SCc2ccccn2)nnc1-c1ccccc1,21.6%,103.5*,19.7%[46.1 µM],5.5%[46.1 µM],36.3*
Cc1occc1-c1nnc(SCC(=O)N2CCCCC2C)o1 (stereo unspecified),-0.9%,/,/,/,/
Cc1cc(C)cc(C(=O)Nc2c(C(=O)Nc3ccccc3F)oc3ccccc23)c1,/,/,3.0%[46.1 µM],-4.9%[46.1 µM],/
c1cncc(-c2csc(NCc3ccco3)n2)c1,-10.1%,38.4*,?,0.2%,32.3*
CC(CN1CCCC1)OC(=O)c1ccc(Cl)cc1Cl (stereo unspecified),-0.3%,-2.2,/,/,6.1
CCCN1CCC(=O)N(CCSc2ccc(C)cc2)CC1,-0.6%,53.3*,/,/,37.6*
N/C(=N\OC(=O)C1CCCCC1)c1cccnc1,-2.4%,22.5,22.5%,20.8%,14.6
O=C(Nc1ccc(NC(=O)C2CCCCC2)nc1)c1ccco1,0.0%,66.2*,3.5%,?,52.5*
COc1ccccc1N(C)c1cc2c(c3c1ccn3C)C1CCC2C1 (stereo unspecified),12.6µM*,/,?,/,/
Cc1nc2ccccc2nc(C)c1=NO,4.2%,113.9*,-11.5%,25.0%,51.0*
COc1ccccc1NC(=O)c1ccc(Br)o1,7.0%,31.3,-1.6%,-0.8%,13.7*
Cc1ccc(N=Nc2c(O)c3ccccc3[nH]c2=O)c(S(=O)(=O)N(C)C)c1,/,42.8*,-9.5%,/,38.1*
COC(=O)c1ccc(C2Nc3ccccc3NC3=C2C(=O)CC(C)(C)C3)cc1 (stereo unspecified),-2.3%,-5.8,/,/,-3.6
CCc1ccc(NC(=O)C(CC)n2c(=O)c(C(F)(F)F)nc3ccccc32)cc1 (stereo unspecified),/,/,/,16.1%[46.1 µM],/
Cc1ccccc1Nc1nc(N)nc(COC(=O)c2c(C)noc2C)n1,-1.8%,/,-27.2%[46.1 µM],-19.4%[46.1 µM],/
COc1cccc(CNC(=O)C2=C(C)C(=O)OC23CCN(C(C)=O)CC3)c1OC,/,/,/,13.2%[46.1 µM],/
C[C@H]1[C@H](C)CC[C@]2(C=O)CC[C@]3(C)C(=CC[C@@H]4[C@@]5(C)C[C@@H](O)[C@H](O)[C@@](C)(CO)[C@@H]5CC[C@]43C)[C@H]12,/,11.3,/,/,-7.3
CN(C)C(=O)c1nnsc1Sc1ccc(Cl)cc1,4.0%,50.8*,?,12.1%,25.9*
CC(C)(C)C1CCC(=NNc2nc3ccccc3[nH]2)CC1 (stereo unspecified),59.6%,68.5*,?,12.3%[46.1 µM],36.6*
C[C@H](ON=C1[C@H]2CCn3c(=O)n(-c4ccccc4)c(=O)n3[C@@H]2[C@H](O)[C@@H]2O[C@H]12)c1cn([C@H](CO)Cc2ccccc2)nn1,/,/,6.8%[14.2 µM],?,/

# Screening data from PubChem.
